Measurements as given in PubChem BioAssay (Tox21).
Inconclusive results are not listed. Active and inactive are the calls of the source. Unless noted, the call rests on the fitted dose curve; in most records, active means well fitted curve in the direction sought with a large enough effect in the repeat runs; inconclusive means weak or mixed curves; inactive means no such curve, though single readings can be large; an effect the other way counts as inactive or inconclusive. Where a SMILES comes first, the peptide text is derived from it.

How the values were obtained:
[1] = qHTS assay to identify aromatase inhibitors - cell viability counter screen (AID 743084);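 further: cells stimulated with testosterone during compound exposure; nearly all actives have a fitted effect of over 55% in size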
[2] = qHTS assay to identify small molecule that activate the aryl hydrocarbon receptor (AhR) signaling pathway - cell viability counter screen (AID 743086);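 further: HepG2 liver cells carrying the AhR DRE luciferase reporter; series mostly up to about 70 µM; nearly all actives have a fitted effect of over 45% in size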
Procedure, shortened: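 Cytotoxicity counter screen: CellTiter-Fluor signal (30 min, 37 C) in 4000 HepG2 cells/well carrying the DRE-luciferase reporter, following 24 h compound exposure at 37 C.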

[3] = biological target: Peroxisome proliferator-activated receptor gamma (Homo sapiens) (UniProt P37231); assay: qHTS assay to identify small molecule agonists of the peroxisome proliferator-activated receptor gamma (PPARg) signaling pathway (AID 743094; active means well fitted activation curve with a large enough effect in the signal ratio in the repeat runs, not every such curve was filed as active; the % refers to the signal ratio)
Peroxisome proliferator-activated receptor gamma (Homo sapiens), sequence (P37231 whole entry, looked up): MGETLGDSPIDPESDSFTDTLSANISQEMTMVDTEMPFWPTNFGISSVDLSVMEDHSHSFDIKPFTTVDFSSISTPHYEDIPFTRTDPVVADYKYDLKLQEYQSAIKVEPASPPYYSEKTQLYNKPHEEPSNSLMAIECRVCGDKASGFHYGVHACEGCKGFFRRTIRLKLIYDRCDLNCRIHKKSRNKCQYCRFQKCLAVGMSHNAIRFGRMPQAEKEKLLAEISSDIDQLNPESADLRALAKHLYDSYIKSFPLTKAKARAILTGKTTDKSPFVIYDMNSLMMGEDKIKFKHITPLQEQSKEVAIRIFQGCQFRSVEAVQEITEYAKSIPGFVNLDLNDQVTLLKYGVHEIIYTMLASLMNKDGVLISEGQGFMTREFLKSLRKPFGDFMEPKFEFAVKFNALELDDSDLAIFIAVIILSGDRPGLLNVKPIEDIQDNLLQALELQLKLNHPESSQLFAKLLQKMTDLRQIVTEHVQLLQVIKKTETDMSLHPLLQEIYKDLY
Procedure, shortened: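 Reporter activation was scored by fluorescence of cleaved LiveBLAzer B/G substrate (1 h, room temperature) in PPARg-bla HEK293H cells previously treated 17 h at 37C with DMSO-dissolved compounds.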

[4] = qHTS assay to identify small molecule antagonists of the peroxisome proliferator-activated receptor gamma (PPARg) signaling pathway - cell viability counter screen (AID 743194); further: nearly all actives have a fitted effect of over 55% in size
Procedure, shortened: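 Viability was measured as CellTiter-Glo luminescence in GeneBLAzer PPARg UAS-bla HEK293H cells. These cells had been exposed 17 h at 37 C to compounds together with rosiglitazone at 50 nM final, with the beta-lactamase readout taken in the same wells.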

[5] = qHTS assay for small molecule agonists of the antioxidant response element (ARE) signaling pathway (AID 743202; active means well fitted activation curve with a large enough effect in the signal ratio in the repeat runs, not every such curve was filed as active; the % refers to the signal ratio)
Procedure, shortened: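 After 16 hours of compound treatment at 37 C, HepG2 cells with a stably integrated ARE-driven beta-lactamase reporter were loaded 2 hours at room temperature with LiveBLAzer B/G FRET substrate and fluorescence intensity measured.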

[6] = qHTS assay for small molecule agonists of the antioxidant response element (ARE) signaling pathway - cell viability counter screen (AID 743203; calls by dose curve; further: nearly all actives have a fitted effect of over 55% in size)
Procedure, shortened: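 Viability counter screen: stably transfected ARE-bla HepG2 line, 16 hrs compound exposure at 37C/5% CO2, ATP-based CellTiter-Glo luminescence measured in the reporter wells.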

[7] = qHTS assay for small molecule activators of the heat shock response signaling pathway - cell viability counter screen (AID 743209); further: nearly all actives have a fitted effect of over 50% in size
Procedure, shortened: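 Viability of HSE-bla HeLa cells is measured with CellTiter-Glo in the wells already used for the reporter read. Compound exposure lasts 5 h at 37 C, and luminescence is read after 30 min at room temperature.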

[8] = qHTS assay for small molecule activators of the heat shock response signaling pathway (AID 743210; active means well fitted activation curve with a large enough effect in the signal ratio in the repeat runs, with a control signal flat, not every such curve was filed as active; the % refers to the signal ratio; further: series mostly up to about 63 µM)
Procedure, shortened: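 Compound exposure lasted 5 h at 37 C in HeLa cells carrying a heat-shock-element-driven beta-lactamase reporter. Read-out: fluorescence intensity after 2.5 h room-temperature loading with LiveBLAzer B/G FRET substrate.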

[9] = qHTS assay to identify small molecule agonists of the peroxisome proliferator-activated receptor delta (PPARd) signaling pathway - cell viability counter screen (AID 743211); further: nearly all actives have a fitted effect of over 55% in size
Procedure, shortened: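 PPARd-bla HEK293H cells (3000/well) were pre-incubated 5 h at 37 C, then exposed to compound for 17 h at 37 C. After 2 h with LiveBLAzer substrate, CellTiter-Glo was added to the same wells; luminescence read after 30 min at room temperature.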

[10] = qHTS assay to identify small molecule antagonists of the peroxisome proliferator-activated receptor delta (PPARd) signaling pathway - cell viability counter screen (AID 743213); further: nearly all actives have a fitted effect of over 50% in size
Procedure, shortened: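 Viability counter-screen, qHTS format: PPARd-bla HEK293H, L165041 300 nM final, 17 h compound exposure at 37 C, CellTiter-Glo luminescence after 30 min RT.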

[11] = biological target: Peroxisome proliferator-activated receptor delta (Homo sapiens) (UniProt Q03181); assay: qHTS assay to identify small molecule antagonists of the peroxisome proliferator-activated receptor delta (PPARd) signaling pathway (AID 743215; active means well fitted inhibition curve with a large enough effect in the signal ratio in the repeat runs, not every such curve was filed as active; the % refers to the signal ratio;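 further: cells stimulated with agonist L165041 at 300 nM final during compound exposure; series mostly up to about 62 µM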)
Peroxisome proliferator-activated receptor delta (Homo sapiens), sequence (Q03181 whole entry, looked up): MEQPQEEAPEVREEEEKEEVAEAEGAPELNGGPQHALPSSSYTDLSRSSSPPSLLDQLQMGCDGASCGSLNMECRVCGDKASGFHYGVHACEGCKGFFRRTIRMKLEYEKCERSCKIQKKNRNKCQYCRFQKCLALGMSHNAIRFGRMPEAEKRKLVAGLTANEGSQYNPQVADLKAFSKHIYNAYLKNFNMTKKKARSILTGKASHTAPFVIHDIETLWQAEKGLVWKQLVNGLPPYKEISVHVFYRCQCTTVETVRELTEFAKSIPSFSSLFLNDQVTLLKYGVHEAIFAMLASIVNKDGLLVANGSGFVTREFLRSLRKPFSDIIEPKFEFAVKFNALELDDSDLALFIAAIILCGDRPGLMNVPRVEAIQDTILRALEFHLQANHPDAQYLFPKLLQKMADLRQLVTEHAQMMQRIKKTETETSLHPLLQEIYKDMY
Procedure, shortened: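 Plated HEK293H PPARd-bla cells rested 5 h at 37 C and 5% CO2. Compound, then agonist L165041 at 300 nM final, was added; 17 h at 37 C followed. Substrate loading, 2 h room temperature, fluorescence measured.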

[12] = biological target: Bile acid receptor (Homo sapiens) (UniProt Q96RI1); assay: qHTS assay to identify small molecule antagonists of the farnesoid-X-receptor (FXR) signaling pathway (AID 743217; active means well fitted inhibition curve with a large enough effect in the signal ratio in the repeat runs, not every such curve was filed as active; the % refers to the signal ratio)
Bile acid receptor (Homo sapiens), sequence (Q96RI1 whole entry, looked up): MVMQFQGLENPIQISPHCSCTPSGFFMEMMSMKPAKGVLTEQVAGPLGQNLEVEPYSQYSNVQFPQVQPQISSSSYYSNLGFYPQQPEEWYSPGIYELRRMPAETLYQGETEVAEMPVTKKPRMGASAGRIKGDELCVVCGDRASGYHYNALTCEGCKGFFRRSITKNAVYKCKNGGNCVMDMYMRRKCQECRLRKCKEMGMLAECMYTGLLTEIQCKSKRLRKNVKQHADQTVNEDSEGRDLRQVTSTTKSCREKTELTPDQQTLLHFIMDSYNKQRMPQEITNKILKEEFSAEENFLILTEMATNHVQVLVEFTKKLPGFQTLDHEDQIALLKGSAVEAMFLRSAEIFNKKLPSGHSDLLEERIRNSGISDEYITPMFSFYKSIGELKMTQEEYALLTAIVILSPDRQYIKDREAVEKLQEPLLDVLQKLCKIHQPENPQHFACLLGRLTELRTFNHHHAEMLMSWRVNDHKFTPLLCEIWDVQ
Procedure, shortened: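 Screen of the Tox21 10K library in quantitative HTS format using FXR-UAS-bla HEK 293T reporter cells. Agonist chenodeoxycholic acid, 50 uM final, added with compounds; 16 h incubation at 37 °C; beta-lactamase FRET fluorescence measured.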

[13] = qHTS assay to identify small molecule agonists of the farnesoid-X-receptor (FXR) signaling pathway - cell viability counter screen (AID 743218); further: nearly all actives have a fitted effect of over 45% in size
Procedure, shortened: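 Viability of FXR-bla HEK 293T cells is measured by ATP-based CellTiter-Glo luminescence following 16 h compound treatment at 37 C and a prior 2 h room-temperature beta-lactamase substrate step.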

[14] = qHTS assay to identify small molecule antagonists of the farnesoid-X-receptor (FXR) signaling pathway - cell viability counter screen (AID 743221; active means well fitted cell-killing curve with a large enough effect in the repeat runs, not every such curve was filed as active; further: nearly all actives have a fitted effect of over 50% in size)
Procedure, shortened: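 GeneBLAzer FXR-UAS-bla HEK 293T cells, compound plus chenodeoxycholic acid (50 uM final), 16 h at 37 C. CellTiter-Glo added to the same wells after the beta-lactamase read; luminescence read after 30 min at room temperature as viability.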

[15] = biological target: Vitamin D3 receptor (Homo sapiens) (UniProt P11473); assay: qHTS assay to identify small molecule agonists of the vitamin D receptor (VDR) signaling pathway (AID 743222; calls by dose curve)
Vitamin D3 receptor (Homo sapiens), sequence (P11473 whole entry, looked up): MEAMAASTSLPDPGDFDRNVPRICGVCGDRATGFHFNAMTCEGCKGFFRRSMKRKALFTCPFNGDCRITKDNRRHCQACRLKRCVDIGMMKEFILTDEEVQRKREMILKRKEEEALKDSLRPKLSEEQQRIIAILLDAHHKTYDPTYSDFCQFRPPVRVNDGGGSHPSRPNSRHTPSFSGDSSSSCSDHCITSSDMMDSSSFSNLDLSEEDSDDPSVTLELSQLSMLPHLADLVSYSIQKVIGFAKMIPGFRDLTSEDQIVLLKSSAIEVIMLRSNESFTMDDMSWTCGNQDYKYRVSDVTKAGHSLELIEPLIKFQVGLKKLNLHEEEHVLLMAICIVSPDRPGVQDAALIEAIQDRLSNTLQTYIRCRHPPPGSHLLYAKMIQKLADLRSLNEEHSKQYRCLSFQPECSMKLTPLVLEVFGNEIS
Procedure, shortened: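 Fluorescence from cleaved LiveBLAzer B/G FRET substrate served as readout. VDR-bla cells had been treated 16 h at 37C with test compounds in DMSO, following a 4 h settling period, and substrate was loaded for 2 h at RT.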

[16] = biological target: Peroxisome proliferator-activated receptor delta (Homo sapiens) (UniProt Q03181); assay: qHTS assay to identify small molecule agonists of the peroxisome proliferator-activated receptor delta (PPARd) signaling pathway (AID 743212; calls by dose curve;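 further: HEK293H cells with PPARd UAS beta-lactamase reporter GeneBLAzer system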)
Procedure, shortened: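 Beta-lactamase reporter readout: a ratiometric FRET signal from the LiveBLAzer substrate after 2 h at room temperature. Compound exposure at 37 °C in PPARδ-bla HEK293H cells driven by an upstream activator sequence.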

[17] = biological target: Vitamin D3 receptor (Homo sapiens) (UniProt P11473); assay: qHTS assay to identify small molecule antagonists of the vitamin D receptor (VDR) signaling pathway (AID 743223; active means well fitted inhibition curve with a large enough effect in the signal ratio in the repeat runs, not every such curve was filed as active; the % refers to the signal ratio)
Procedure, shortened: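 VDR-bla cells were treated with compound plus 3 nM final 1alpha,25-dihydroxyvitamin D3 for 16 h at 37C. Beta-lactamase reporter read by B/G FRET substrate fluorescence after 2 h at room temperature. qHTS format.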

[18] = biological target: Peroxisome proliferator-activated receptor gamma (Homo sapiens) (UniProt P37231); assay: qHTS assay to identify small molecule antagonists of the peroxisome proliferator-activated receptor gamma (PPARg) signaling pathway (AID 743191; calls by dose curve; further: series mostly up to about 63 µM; nearly all actives have a fitted effect of over 30% in size)
Procedure, shortened: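 Beta-lactamase reporter under UAS control in HEK293H PPARg-bla cells; compound treatment 17 h at 37C. Read-out: fluorescence intensity after 1 h room-temperature incubation with LiveBLAzer B/G FRET substrate.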

[19] = biological target: Aryl hydrocarbon receptor (Homo sapiens) (UniProt P35869); assay: qHTS assay to identify small molecule that activate the aryl hydrocarbon receptor (AhR) signaling pathway (AID 743085);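 further: HG2L7.5c1 human HepG2 liver cells with stably integrated DRE-driven firefly reporter; series mostly up to about 70 µM; nearly all actives have a fitted effect of over 15% in size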
Aryl hydrocarbon receptor (Homo sapiens), sequence (P35869 whole entry, looked up): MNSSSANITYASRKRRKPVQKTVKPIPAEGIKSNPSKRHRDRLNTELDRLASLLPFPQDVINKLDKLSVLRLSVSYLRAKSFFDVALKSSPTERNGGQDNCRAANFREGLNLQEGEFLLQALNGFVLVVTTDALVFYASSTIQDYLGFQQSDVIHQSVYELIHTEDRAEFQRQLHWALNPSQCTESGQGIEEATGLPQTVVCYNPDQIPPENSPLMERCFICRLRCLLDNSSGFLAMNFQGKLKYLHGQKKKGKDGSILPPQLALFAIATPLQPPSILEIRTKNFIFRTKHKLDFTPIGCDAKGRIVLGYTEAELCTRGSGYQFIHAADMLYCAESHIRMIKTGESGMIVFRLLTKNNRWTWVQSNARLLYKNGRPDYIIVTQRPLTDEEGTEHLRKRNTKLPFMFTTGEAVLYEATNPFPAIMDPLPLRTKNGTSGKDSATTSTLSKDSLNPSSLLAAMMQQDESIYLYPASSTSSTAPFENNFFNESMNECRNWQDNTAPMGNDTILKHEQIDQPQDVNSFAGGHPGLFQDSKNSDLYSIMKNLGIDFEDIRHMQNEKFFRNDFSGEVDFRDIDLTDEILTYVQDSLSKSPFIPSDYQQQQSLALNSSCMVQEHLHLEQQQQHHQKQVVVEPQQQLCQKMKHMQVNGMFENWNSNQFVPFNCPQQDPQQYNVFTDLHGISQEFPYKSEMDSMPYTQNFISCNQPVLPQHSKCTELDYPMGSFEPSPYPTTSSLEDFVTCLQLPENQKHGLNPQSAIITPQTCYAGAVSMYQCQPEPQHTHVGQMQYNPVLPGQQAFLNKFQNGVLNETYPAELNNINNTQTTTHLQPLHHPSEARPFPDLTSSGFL
Procedure, shortened: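 HepG2 cells stably carrying a 20-DRE firefly luciferase reporter (HG2L7.5c1) treated with compound for 24 hr at 37C. Luciferase read by ONE-Glo luminescence, with CellTiter-Fluor viability read first.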

[20] = biological target: Bile acid receptor (Homo sapiens) (UniProt Q96RI1); assay: qHTS assay to identify small molecule agonists of the farnesoid-X-receptor (FXR) signaling pathway (AID 743220; active means well fitted activation curve with a large enough effect in the signal ratio in the repeat runs, not every such curve was filed as active; the % refers to the signal ratio)
Procedure, shortened: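 FXR-UAS-bla HEK 293T cells carrying a UAS-driven beta-lactamase reporter were plated for 5 h at 37C/5% CO2, then exposed to DMSO-dissolved Tox21 10K compounds for 16 h at 37C. A LiveBLAzer B/G FRET substrate was loaded for 2 h at room temperature before fluorescence reading.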
On the % scale 0 is the no-effect control and ±100 the full control effect.

N#Cc1ccccc1O
inactive: Potency [1] | Potency [2] | Potency [3] | outcome [4] | Potency [5] | outcome [6] | Potency [7] | outcome [8] | outcome [9] | outcome [10] | outcome [11] | outcome [12] | outcome [13] | outcome [14] | outcome [15]

CC1=C(C(=O)O)N2C(=O)[C@@H](NC(=O)[C@H](N)c3ccccc3)[C@H]2SC1
inactive: Potency [1] | Potency [2] | Potency [3] | outcome [4] | outcome [6] | Potency [7] | outcome [8] | outcome [9] | outcome [16] | outcome [10] | outcome [14] | outcome [15] | outcome [17]

CC(=O)N[C@@H](CO)C(=O)N[C@@H](CC(=O)O)C(=O)N[C@@H](CCCCN)C(=O)N1CCC[C@H]1C(=O)O (Ac-SDKP-OH)
inactive: outcome [18] | outcome [4] | Potency [5] | outcome [6] | outcome [8] | outcome [9] | outcome [16] | outcome [10] | outcome [11] | outcome [12] | outcome [13] | outcome [14] | outcome [15] | outcome [17]

OC1(c2ccc(Cl)cc2)CCNCC1
inactive: outcome [18] | Potency [5] | outcome [6] | Potency [7] | outcome [8] | outcome [9] | outcome [16] | outcome [10] | outcome [11] | outcome [12] | outcome [14] | outcome [15] | outcome [17]

O=C(O)CONC(=O)c1ccccc1
inactive: Potency [2] | outcome [4] | Potency [5] | outcome [6] | Potency [7] | outcome [8] | outcome [9] | outcome [16] | outcome [10] | outcome [11] | outcome [12] | outcome [13] | outcome [14] | outcome [15]

CC(C)CO
inactive: Potency [19] | Potency [2] | outcome [4] | Potency [5] | outcome [6] | outcome [9] | outcome [10] | outcome [13] | outcome [14] | outcome [15]

CCN(CC)CCN
inactive: outcome [18] | outcome [4] | Potency [5] | outcome [6] | outcome [8] | outcome [9] | outcome [10] | outcome [12] | outcome [13] | outcome [20] | outcome [14] | outcome [15] | outcome [17]

O=C1c2ccccc2C(=O)c2cc(Cl)ccc21
inactive: activity change, negative = cytotoxicity [1] 7.6% [at 8.47 µM] | viability change, negative = cytotoxic [2] 10.5% [at 8.47 µM] | activation [3] 0.384% [at 7.08 µM] | activation [5] -9.26% [at 8.36 µM] | viability change, negative = cytotoxic [6] -3.86% [at 8.36 µM] | activity change, negative = cytotoxicity [7] 2.51% [at 5.95 µM] | activation [8] -0.0238% [at 5.95 µM] | activity change, negative = cytotoxicity [9] -0.0176% [at 5.95 µM] | activation [16] -1.6% [at 5.95 µM] | viability change, negative = cytotoxic [10] 3.97% [at 6.26 µM] | ratio activity, negative = inhibition [11] 5.48% [at 6.26 µM] | activity change, negative = inhibition [12] -1.25% [at 5.95 µM] | viability change, negative = cytotoxic [13] -3.87% [at 5.95 µM] | activation [20] 0.306% [at 5.95 µM] | activity change, negative = cytotoxicity [14] -3.54% [at 5.95 µM] | activation [15] -5.27% [at 6.01 µM] | activity change, negative = inhibition [17] -12.7% [at 6.95 µM]

COc1cc(OC)nc(O[C@H](C(=O)O)C(OC)(c2ccccc2)c2ccccc2)n1
inactive: outcome [4] | Potency [5] | outcome [6] | outcome [9] | outcome [10] | outcome [14] | outcome [15] | outcome [17]

COCCc1ccccn1
inactive: outcome [18] | outcome [4] | Potency [5] | outcome [6] | outcome [8] | outcome [9] | outcome [10] | outcome [11] | outcome [14]

COc1cc2c(cc1OC)C(=O)C(CC1CCN(Cc3ccccc3)CC1)C2 (centres undefined)
inactive: Potency [1] | Potency [2] | Potency [3] | outcome [4] | outcome [6] | Potency [7] | outcome [8] | outcome [9] | outcome [10] | outcome [11] | outcome [13] | outcome [20] | outcome [14]
